Experimental data: paper PMC4081100, “A DNA-binding-site landscape and regulatory network analysis for NAC transcription factors in Arabidopsis thaliana”

Tests used:
Assay in all cases: universal protein binding microarray (PBM); transcription factors of Arabidopsis thaliana; high values mean tight binding
GST-NTL6(1-168) = GST-NTL6(1-168) (Arabidopsis thaliana, UniProt Q9SCK6 1-168); settings: protein: recombinant; tags: GST; chain copies: 2; dsDNA, one strand shown
Method in brief: (§1)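 Binding is expressed as the normalised enrichment score (E-score). Proteins carrying a GST tag, whether NAC-domain, full-length or DNA-binding-domain forms, were induced in cells, and zinc acetate was added for zinc-finger proteins. After purification on glutathione–Sepharose 4B and quantification by A280 or anti-GST western blot, each was applied in duplicate at 200 to 500 nM final to custom all-10-mer Agilent 4 × 180K arrays made double-stranded by primer extension. Gapped and ungapped 8-mers were scored.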

GST-ANAC055(1-171) = molecular target: T1, GST-ANAC055(1-171) (Arabidopsis thaliana, UniProt Q9LDY8 1-171); settings: protein: recombinant; tags: GST; chain copies: 2; dsDNA, one strand shown
T1 sequence: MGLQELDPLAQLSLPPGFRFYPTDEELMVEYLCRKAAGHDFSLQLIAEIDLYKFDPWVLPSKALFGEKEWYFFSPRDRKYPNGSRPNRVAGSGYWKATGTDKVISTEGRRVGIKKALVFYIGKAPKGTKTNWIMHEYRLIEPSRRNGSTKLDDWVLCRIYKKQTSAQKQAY
Method in brief: as §1

GST-ATAF1 NAC domain = molecular target: T2, GST-ATAF1 NAC domain (Arabidopsis thaliana, UniProt Q39013 7-158); settings: protein: recombinant; tags: GST; chain copies: 2; dsDNA, one strand shown
T2 sequence: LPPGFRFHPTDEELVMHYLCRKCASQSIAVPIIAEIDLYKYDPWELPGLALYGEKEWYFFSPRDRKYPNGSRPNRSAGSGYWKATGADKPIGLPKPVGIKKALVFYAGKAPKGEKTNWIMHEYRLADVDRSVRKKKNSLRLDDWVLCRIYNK
Method in brief: as §1

GST-NAP(1-166) = molecular target: T3, GST-NAP(1-166) (Arabidopsis thaliana, UniProt O49255 1-166); settings: protein: recombinant; tags: GST; chain copies: 2; dsDNA, one strand shown
T3 sequence: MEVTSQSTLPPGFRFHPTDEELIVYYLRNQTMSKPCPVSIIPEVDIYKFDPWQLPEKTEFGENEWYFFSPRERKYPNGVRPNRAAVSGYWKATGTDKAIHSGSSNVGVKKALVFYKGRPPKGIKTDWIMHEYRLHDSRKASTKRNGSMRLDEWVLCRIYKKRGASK
Method in brief: as §1

GST-VND3 NAC domain = molecular target: T4, GST-VND3 NAC domain (Arabidopsis thaliana, UniProt Q9FH59 12-162); settings: protein: recombinant; tags: GST; chain copies: 2; dsDNA, one strand shown
T4 sequence: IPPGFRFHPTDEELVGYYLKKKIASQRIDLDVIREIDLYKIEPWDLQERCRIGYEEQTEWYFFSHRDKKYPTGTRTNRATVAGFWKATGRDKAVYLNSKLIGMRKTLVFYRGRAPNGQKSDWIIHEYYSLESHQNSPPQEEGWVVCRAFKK
Method in brief: as §1

GST-WRKY1(266-371) = GST-WRKY1(266-371) (Arabidopsis thaliana, UniProt Q9SI37 266-371); settings: protein: recombinant; tags: GST; dsDNA, one strand shown
GST-WRKY1(266-371), sequence (Q9SI37 266-371): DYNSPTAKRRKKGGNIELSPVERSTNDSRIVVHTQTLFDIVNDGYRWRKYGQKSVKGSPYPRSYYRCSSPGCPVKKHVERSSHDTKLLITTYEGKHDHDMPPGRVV
Method in brief: as §1

GST-NST2(1-184) = molecular target: T5, GST-NST2(1-184) (Arabidopsis thaliana, UniProt Q9M274 1-184); settings: protein: recombinant; tags: GST; chain copies: 2; dsDNA, one strand shown
T5 sequence: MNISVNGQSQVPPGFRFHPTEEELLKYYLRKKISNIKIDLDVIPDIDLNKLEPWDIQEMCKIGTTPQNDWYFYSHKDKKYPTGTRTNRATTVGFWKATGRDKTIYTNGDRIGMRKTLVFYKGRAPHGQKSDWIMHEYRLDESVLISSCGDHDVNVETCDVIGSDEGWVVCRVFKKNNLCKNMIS
Method in brief: as §1

GST-VND7 NAC domain = molecular target: T6, GST-VND7 NAC domain (Arabidopsis thaliana, UniProt Q9C8W9 9-158); settings: protein: recombinant; tags: GST; chain copies: 2; dsDNA, one strand shown
T6 sequence: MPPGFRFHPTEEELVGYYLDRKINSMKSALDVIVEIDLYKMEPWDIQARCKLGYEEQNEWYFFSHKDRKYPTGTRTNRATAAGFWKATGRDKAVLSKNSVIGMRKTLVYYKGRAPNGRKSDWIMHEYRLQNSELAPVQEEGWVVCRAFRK
Method in brief: as §1

[1] = molecular target: T7, GST-ANAC092(1-285) full length (Arabidopsis thaliana, UniProt Q9FKA0 1-285); settings: protein: recombinant; tags: GST; chain copies: 2; dsDNA, one strand shown
T7 sequence: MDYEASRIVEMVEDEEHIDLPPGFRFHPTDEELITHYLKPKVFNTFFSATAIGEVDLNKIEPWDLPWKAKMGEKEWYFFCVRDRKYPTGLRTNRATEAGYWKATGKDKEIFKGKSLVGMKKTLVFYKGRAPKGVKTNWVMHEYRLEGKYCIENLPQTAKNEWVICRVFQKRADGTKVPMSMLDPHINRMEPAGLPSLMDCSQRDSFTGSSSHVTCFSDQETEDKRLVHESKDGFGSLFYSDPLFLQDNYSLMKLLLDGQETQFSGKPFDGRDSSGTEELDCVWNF
Method in brief: as §1

GST-ANAC092(1-176) = molecular target: T8, GST-ANAC092(1-176) (Arabidopsis thaliana, UniProt Q9FKA0 1-176); settings: protein: recombinant; tags: GST; chain copies: 2; dsDNA, one strand shown
T8 sequence: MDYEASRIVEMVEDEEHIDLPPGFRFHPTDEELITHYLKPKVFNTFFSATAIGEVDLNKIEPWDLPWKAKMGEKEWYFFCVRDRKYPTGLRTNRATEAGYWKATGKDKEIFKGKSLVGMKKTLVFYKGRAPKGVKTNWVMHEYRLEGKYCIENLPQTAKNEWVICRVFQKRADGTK
Method in brief: as §1

GST-ANAC019 NAC domain = molecular target: T9, GST-ANAC019 NAC domain (Arabidopsis thaliana, UniProt Q9C932 14-162); settings: protein: recombinant; tags: GST; chain copies: 2; dsDNA, one strand shown
T9 sequence: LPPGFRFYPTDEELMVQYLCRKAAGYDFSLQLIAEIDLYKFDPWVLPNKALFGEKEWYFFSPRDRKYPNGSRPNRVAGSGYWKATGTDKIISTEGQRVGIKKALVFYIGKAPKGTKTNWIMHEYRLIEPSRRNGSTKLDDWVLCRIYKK
Method in brief: as §1

GST-NTL8 NAC domain = molecular target: T10, GST-NTL8 NAC domain (Arabidopsis thaliana, UniProt Q9XIN7 14-156); settings: protein: recombinant; tags: GST; chain copies: 2; dsDNA, one strand shown
T10 sequence: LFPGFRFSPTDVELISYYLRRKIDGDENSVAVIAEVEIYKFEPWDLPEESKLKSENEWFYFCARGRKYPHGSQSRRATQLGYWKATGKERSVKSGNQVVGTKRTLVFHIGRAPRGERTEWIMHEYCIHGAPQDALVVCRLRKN
Method in brief: as §1

GST-NTL6(1-168), sequence (Q9SCK6 1-168): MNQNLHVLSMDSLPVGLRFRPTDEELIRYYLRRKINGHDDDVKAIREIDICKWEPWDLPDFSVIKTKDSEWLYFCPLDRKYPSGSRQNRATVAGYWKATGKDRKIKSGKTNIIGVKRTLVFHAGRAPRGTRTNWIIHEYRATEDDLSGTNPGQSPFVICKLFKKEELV

Sequence | binding signal (GST-NTL6(1-168)) [E-score] | binding signal (GST-ANAC055(1-171)) [E-score] | binding signal (GST-ATAF1 NAC domain) [E-score] | binding signal (GST-NAP(1-166)) [E-score] | binding signal (GST-VND3 NAC domain) [E-score] | binding signal (GST-WRKY1(266-371)) [E-score] | binding signal (GST-NST2(1-184)) [E-score] | binding signal (GST-VND7 NAC domain) [E-score] | binding signal [1] [E-score] | binding signal (GST-ANAC092(1-176)) [E-score] | binding signal (GST-ANAC019 NAC domain) [E-score] | binding signal (GST-NTL8 NAC domain) [E-score]
CTATTGAC | 0.075 | 0.0817 | 0.0721 | 0.0658 | 0.06 | 0.451 | – | – | – | – | – | –
AATGTCAA | – | 0.155 | 0.19 | 0.13 | 0.104 | 0.404 | 0.0715 | 0.0638 | – | – | – | –
GTTGACAA | – | 0.127 | 0.195 | 0.116 | 0.0521 | 0.446 | – | 0.0726 | 0.055 | – | – | –
ATATTGAC | – | – | 0.167 | 0.178 | 0.169 | 0.453 | – | 0.0695 | – | – | – | –
TATGACCA | – | – | – | – | 0.117 | 0.424 | – | – | – | – | – | –
AGTCAATC | 0.0768 | – | 0.0533 | 0.0978 | 0.0908 | 0.468 | 0.0674 | – | 0.0868 | 0.0925 | 0.0741 | 0.122
GTGGTCAA | – | 0.113 | 0.135 | – | 0.0872 | 0.489 | – | – | – | 0.0557 | – | –
GTCAATCA | – | 0.0807 | – | – | 0.132 | 0.435 | 0.0647 | 0.114 | 0.169 | – | 0.0668 | 0.0888
CAAGACCA | 0.0845 | 0.092 | 0.0751 | – | 0.0681 | 0.408 | 0.0893 | – | – | 0.106 | – | –
ACACGGCT | – | 0.347 | 0.264 | 0.194 | 0.348 | – | – | 0.321 | 0.335 | 0.181 | 0.418 | –
